Shown are actives, neighbours in structure and some others; about 32% of the full set was active somewhere.
PostGolgi ctrl – yeast control strain growth, post-Golgi counter-screen. inhibition, % at 10 µM. AID 738. efflux-deficient yeast background strain, growth absorbance A615, 16 h. 98,000 compounds, 5% hits
CYP2C19 activ – increases human CYP2C19 enzyme activity; 96,000 tested, under 10 active; P33261; activation factor at 5 µM; recombinant CYP2C19, luciferin-H EGE luminescence; hits give high values; 0 = fully inhibited enzyme, 1 = untreated enzyme;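 active means activation factor of at least 2 at 5 µM in the primary screen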;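 further: 0 = wells with 2.5 mM tranylcypromine and 1 = vehicle-only wells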
Target sequence (P33261 whole entry, looked up): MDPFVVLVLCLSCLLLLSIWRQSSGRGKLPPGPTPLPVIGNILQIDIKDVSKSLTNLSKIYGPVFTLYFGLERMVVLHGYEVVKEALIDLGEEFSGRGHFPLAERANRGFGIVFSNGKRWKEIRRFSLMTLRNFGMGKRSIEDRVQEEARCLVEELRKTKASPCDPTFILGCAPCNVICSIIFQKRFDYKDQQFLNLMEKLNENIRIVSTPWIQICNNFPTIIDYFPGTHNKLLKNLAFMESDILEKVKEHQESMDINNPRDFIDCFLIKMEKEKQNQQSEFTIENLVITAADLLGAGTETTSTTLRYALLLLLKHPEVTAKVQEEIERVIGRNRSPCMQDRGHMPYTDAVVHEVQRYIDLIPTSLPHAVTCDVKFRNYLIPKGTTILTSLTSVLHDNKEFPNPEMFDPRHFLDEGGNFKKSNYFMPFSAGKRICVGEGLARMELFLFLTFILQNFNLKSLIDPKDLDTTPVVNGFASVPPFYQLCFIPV
CYP2C9 inhib – inhibitors of human CYP2C9; P11712; CYP2C9 Supersomes, luciferin-H conversion, luminescence; inhibition, % at 5 µM; 96,000 compounds, 20% hits;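 active means blocking of liver enzyme CYP2C9 beyond about 50% at 5 µM, limit read from the data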
PostGolgi yeast – growth inhibition of a yeast mutant, post-Golgi transport screen; post-Golgi transport phenotypic cell assay; inhibition, % at 10 µM; 98,000 compounds, 0.9% hits;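 further: yeast cells grown in 1536-well plates; yeast grown about 18 h at 30C before absorbance read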
CYP2C9 activ – activators of human CYP2C9 | P11712 | recombinant CYP2C9, luciferin-H conversion, luminescence; hits give high values; factor 1 = untreated enzyme, 0 = blocked | activation factor at 5 µM | 96,000 compounds, 1.4% hits;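 active means activation factor of 2 or more for CYP2C9 at a 5 µM dose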;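 further: 0 = sulfaphenazole-blocked wells and 1 = vehicle-only wells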
CYP2C19 inhib – human CYP2C19 inhibition; 96,000 compounds, 21% hits; P33261; inhibition, % at 5 µM; CYP2C19 Supersomes, luciferin-H EGE luminescence, 30 min;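 active means CYP2C19 inhibition above a set limit at 5 µM in the primary screen, cut at about 50% in these data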;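 further: plate controls were negative control wells for no effect and 2.5 mM tranylcypromine positive control for full effect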
Numbers without * were called inactive; · = no result given. Unless noted, no stated cut-off is given here; in the data, active means inhibition above about 30%; inactive means the rest.

SMILES | PostGolgi ctrl | CYP2C19 activ | CYP2C9 inhib | PostGolgi yeast | CYP2C9 activ | CYP2C19 inhib
O=C(NC1CCCCC1)N1CCC(c2nc3ccc(Cl)cc3[nH]2)CC1 | 11 | 0.7 | 44 | -6 | 0.6 | 29
CCOc1ccc(OCC)c(C2C(C#N)=C(N)N(c3cccnc3)C3=C2C(=O)CC(C)(C)C3)c1 (configuration not stated) | -3 | 1.1 | 1 | 3 | 1 | -14
CC1=NOC(=O)/C1=C\c1ccc(-c2cccc(Cl)c2)o1 | 4 | 0.9 | 4 | 7 | 1 | 15
CCOC(=O)c1sc(=S)n(CC)c1N | 7 | 0.2 | 72* | -9 | 0.3 | 84*
COc1ccc(OC)c(C(=O)CSc2nc3c(c(=O)n(C)c(=O)n3C)n2C(C)C)c1 | 5 | 0.6 | 54* | -2 | 0.5 | 45
CC1(C(=O)Nc2nccs2)Cc2ccccc2C(=O)O1 (configuration not stated) | -15 | 1 | -1 | 0 | 1 | -2
Cc1cc(C)c(S(=O)(=O)N2CCN(c3ccc([N+](=O)[O-])c(NCC4CCCO4)c3)CC2)c(C)c1 (configuration not stated) | 4 | 0.6 | 56* | 7 | 0.4 | 36
CCCNc1nc(N2CCOCC2)nc(N2CCOCC2)n1 | -3 | 1 | 14 | 0 | 0.9 | 2
CC1CC(C)(C)N2C(=O)C3(Nc4ccccc4S3)c3cccc1c32 (configuration not stated) | 45* | 0.5 | 44 | -1 | 0.6 | 52*
COC(=O)c1ccc(C2c3c(n[nH]c3C)C(=O)N2c2ccc(C)cc2)cc1 (configuration not stated) | 26 | 0.2 | 63* | 6 | 0.4 | 77*
Cc1onc(-c2ccccc2)c1-c1nc2ccccc2c(=O)o1 | 32* | 0.5 | 35 | 12 | 0.6 | 51*
COc1cc(NC(=O)N[C@H](C(=O)O)C(C)C)cc(OC)c1 | 2 | 1 | -8 | -3 | 1.1 | 2
Clc1ccc(-c2cnc(Oc3ccccc3)nc2)cc1 | -8 | 0.7 | 17 | 33* | 0.8 | 33
CC(C)C(NS(=O)(=O)c1cccc2nsnc12)C(=O)Nc1nc2ccc(Cl)cc2s1 (configuration not stated) | 47* | 0.8 | -10 | -1 | 1.1 | 18
CCSc1nnc([C@H](Cc2c[nH]c3ccccc23)NC(=O)OC(C)(C)C)o1 | 19 | 0.7 | 18 | 15 | 0.8 | 28
CCOC(=O)c1c(C)[nH]c(C(=O)Cn2nnc(-c3ccc(Cl)cc3)n2)c1C | 12 | 1 | 4 | -4 | 1 | 5
CC1=CCC2C(=O)N(c3ccc(C(=O)N4CCCCCC4)cc3)C(=O)C2C1 (configuration not stated) | -3 | 1 | 29 | -6 | 0.7 | -4
Cc1cc(COc2ccccc2O)on1 | -6 | 1 | -9 | -4 | 1.1 | 3
C=CCN1C(=O)CN=C1Nc1ccc(OC)cc1OC | -1 | 1 | 0 | 1 | 1 | 2
Cc1onc(-c2ccccc2)c1C(=O)Nc1ccccc1N1CCOCC1 | 15 | 0 | 81* | 5 | 0.2 | 99*
COc1ccc(CCn2c(=N)c(C(=O)N3CCN(C)CC3)cc3c(=O)n4ccccc4nc32)cc1 | 10 | 0.3 | 39 | -10 | 0.6 | 72*
COCc1[nH]nc2c1C(c1c(F)cccc1Cl)C(C#N)=C(N)O2 (configuration not stated) | 1 | 0.4 | 44 | 16 | 0.6 | 58*
CC1CCN(c2c(NCC3CCC(C(=O)N4CCc5ccccc5C4)CC3)c(=O)c2=O)CC1 (configuration not stated) | 1 | 0.8 | 26 | -3 | 0.7 | 22
CCCCNC(=O)C(CC)Sc1nc2sc(C(=O)OC)c(C)c2c(=O)n1N (configuration not stated) | 9 | · | · | 12 | · | ·
O=c1c2c(nc3c(-c4cccc5ccccc45)c[nH]n13)CCC2 | -1 | 0.9 | 69* | -2 | 0.3 | 7
SMILES | PostGolgi ctrl | CYP2C19 activ | CYP2C9 inhib | PostGolgi yeast | CYP2C9 activ | CYP2C19 inhib
CN1/C(=C\C=Nc2ccccc2)C(C)(C)c2ccccc21 | 8 | 1 | 1 | 3 | 1 | 1
O=C(CSc1ncnc2nc[nH]c12)N1CCN(c2ccc(Cl)cc2)CC1 | 12 | 0.9 | 3 | -5 | 1 | 11
CCC(CC)c1nnc(NC(=O)COc2ccc3c(C)cc(=O)oc3c2)s1 | 6 | 1.1 | 3 | 10 | 1 | -6
O=C(Nc1ccc2c(c1)OCCO2)C1CCCN1S(=O)(=O)c1cccc2cccnc12 (configuration not stated) | 21 | 0.8 | 97* | -11 | 0 | 15
Cn1c(SCC(=O)N2CCN(S(=O)(=O)c3ccccc3)CC2)nc2ccccc21 | 10 | 0.7 | -48 | -2 | 1.5 | 30
Cc1cc(S(=O)(=O)Nc2ccc(F)cc2)c(C)s1 | 13 | 0.2 | 51* | 3 | 0.5 | 84*
